# Screens deposited in PubChem BioAssay by National Center for Advancing Translational Sciences (NCATS).
# An excerpt weighted towards active compounds, which were near 11% of everything screened.
# AMA1-RON2 inh: inhibitors of Plasmodium falciparum AMA1-RON2 interaction; AID 720542; 0.2% of 360,000 active; Potency, µM (highest dose often 58.2 µM), without a hit: top-dose activity change, negative = inhibition, usual class: inhibitors; AlphaScreen AMA1-biotinylated RON2 peptide binding;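 also: 0% = vehicle wells and -100% = peptide control; nearly all actives have a fitted effect of over 45% in size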
#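 AMA1 (3D7) with his tag at 25 nM final met compounds first, then biotinylated RON2 peptide at 25 nM; detection used donor plus acceptor beads, 10 µg/mL apiece, read by AlphaScreen after 30 min at room temperature.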
# Pf growth 48h: inhibits P. falciparum growth in the first generation, 48 h | P. falciparum luciferase growth in erythrocytes, 48 h | Potency, µM (top dose mostly 28.7 µM), for the others: top-dose activity change, negative = inhibition, most hits filed as inhibitors | 5.9% of 310,000 active | AID 504832
#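 Luciferase-expressing P. falciparum in infected erythrocytes (2% hematocrit, 0.1% parasitemia final) in RPMI 1640/0.5% Albumax were exposed to compound for 48 hours at 37 C, 5% CO2; growth read as luminescence.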
# HCV inhibitor: HCV inhibition; Huh7.5.1 HCVcc-Cre infection, luciferase reporter, 44 h; Potency, µM (titrated, usually from 41.8 µM), for the others: top-dose activity change, negative = inhibition, usual class: inhibitors; 3.4% of 340,000 active; AID 651820
#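 Antiviral activity was scored by luciferase reporter output from cells infected with HCVcc-Cre (~0.5 moi) in presence of compound, 44 h infection period, cells seeded 1,000/well 4 h prior.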
# Pf growth 96h: inhibits malaria parasite growth, 96 h | P. falciparum luciferase reporter growth, 96 h | Potency, µM (series often up to 28.7 µM), for the others: at the top dose activity change, negative = inhibition, most hits filed as inhibitors | 6.9% of 320,000 active
#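 Plates of compound plus infected erythrocytes (2% hematocrit, 0.05% parasitemia final) incubate 96 hours, 37 C, 5% CO2. Detection reagent added; reduced luminescence from the parasites' luciferase reporter flags inhibition.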
# An asterisk follows results filed as active; u = inconclusive; x = no result given; ! = not confirmed by another sample; [ ] = dose if it differs, or a comment. Calls follow the shape of the dose curve; as a rule, active = well fitted curve in the direction sought with a large enough effect; inconclusive = small, poorly fitted or top-dose-only effect, or another doubt; inactive = no such curve, though single readings can be large; an effect the other way counts as inactive or inconclusive. Unless noted, % is scaled to controls: 0 for no effect and ±100 for the full control effect; potency is read from the fitted curve at half-maximal effect.
SMILES,AMA1-RON2 inh,Pf growth 48h,HCV inhibitor,Pf growth 96h
CC(=O)Nc1ccc(S(=O)(=O)N2CCC(N3CCCCCC3)CC2)cc1,u,126.7%,21.0%,-24.8%
Nc1nc(NCCCN2CCOCC2)nc(Nc2ccc(F)cc2)c1[N+](=O)[O-],14.7%,13.1µM*,7.7%,u
CCOC(=O)c1c(-c2ccccc2)oc2ccc(O)c(CN3CCCC3)c12,13.5%,1.85µM*,-23.8%,1.04µM*
CC(C)(C)CN1CCC(Oc2cccc(C(=O)N3CCNC(=O)C3(C)C)c2)CC1,-5.9%,10.9%,-5.9%,11.7µM*
C/C(=N\NC(=S)NCc1ccccc1)c1ccc(Cl)s1,-0.4%,u,11.2µM*,u
CCCN1CCc2c(sc3nc(SCC)n(-c4ccccc4)c(=O)c23)C1,-10.4%,1.31µM*,-23.5%,0.262µM*
O=C(Nc1ccc(Cl)cc1)C1CCN(C(=O)c2ccco2)CC1,-6.3%,u,-7.1%,15.0%
CCOCCCNC(=O)c1c[nH]c2ccc(S(=O)(=O)Nc3cccc(OC)c3)cc2c1=O,9.2%,u,6.9%,u
COc1ccc(N2CCN(C(=O)c3ccc(CNS(=O)(=O)c4ccc(C)cc4)cc3)CC2)cc1,-21.7%,u,12.6µM*,u
N#CN(CC(N)=O)c1nc(N2CCCCC2)nc(N2CCCCC2)n1,-2.1%,u,10µM*,-8.0%
COc1ccc(N2CCC(CNC(=O)Nc3ccc(OC)cc3OC)C2)cc1 (stereo not given),u,u,u,-6.7%
CCCCNC(=S)N/N=C/C1=CCC2CC1C2(C)C (stereo not given),14.4%,9.28µM*,u,11.7µM*
c1ccc(-c2nc(N3CCCCCC3)c3ccccc3n2)nc1,-23.4%,0.828µM*,1.58µM*,x
COc1ccc(Oc2c(C(F)(F)F)oc3cc(OCC(=O)O)ccc3c2=O)cc1,-5.2%,15.1%,6.3%,9.28µM*
CCOC(=O)c1ccc(NC(=O)CCc2nnc3ccc(N4CCCC4)nn23)cc1,6.6%,-19.3%,-8.6%,2.8%
Cn1c(=O)c2c(nc(SCCN3CCCCC3)n2Cc2ccccc2)n(C)c1=O,-6.4%,u,u,2.33µM*
CCOc1ccc(N(CC(=O)Nc2ccc(OC)cc2)S(=O)(=O)c2c(C)noc2C)cc1,1.5%,x,14.0%,6.57µM*
COCCN(C(=O)CSc1nc2ccccc2c(=O)n1CC(C)C)c1c(N)n(Cc2ccccc2)c(=O)[nH]c1=O,6.2%,10.4µM*,-27.1%,-51.0%
Cn1cc(/C=C/c2cc[n+](C)cc2)c2cc(Cl)ccc21,-3.7%,0.657µM*,u,0.165µM*
CCOc1ccccc1NC(=O)CN(c1ccc(C)cc1)S(=O)(=O)c1c(C)noc1C,-16.5%,4.15µM*,u,91.3%
Cc1ccc(C(=O)C[n+]2cc(Br)cc(Br)c2)cc1[N+](=O)[O-],-3.0%[2.32 µM],9.28µM*,u,u
CC(C)(O)C#Cc1ccc(CN2CCC(n3nccc3NC(=O)C3CC3)CC2)cc1,13.2%,-7.7%,5.2%,u
CCOP(=O)(OCC)c1nc(-c2ccccc2)oc1NCc1ccccc1,3.6%[11.6 µM],7.38µM*,-6.1%,2.62µM*
CCOC(=O)C(C)n1nc(/C=C/c2ccc(OC)cc2)ccc1=O (stereo not given),19.3%,u,2.8%,9.28µM*
CSc1nc(SCc2ccccc2)[nH]c(=O)n1,0.0%,x,x,x
SMILES,AMA1-RON2 inh,Pf growth 48h,HCV inhibitor,Pf growth 96h
C#CCOCCOCCOCCNc1nc(N2CCN(C(=O)Cn3cc(CC(C)O)nn3)CC2)nc(N2CCN(C(=O)[C@H](C)n3cc(CCCN=C(N)N)nn3)CC2)n1 (stereo not given in full),-6.5%,-1.7%,18.3%[8.37 µM],11.7µM*
CN1CCN(CCCNC(=O)c2ccc(/C=C3\Sc4ccccc4N(Cc4ccccc4F)C3=O)cc2)CC1,-12.0%,u,10µM*,-3.9%
CC1CCN(c2ccc(C(=O)O)cc2N)CC1,-11.9%,35.3%,-1.2%,3.29µM*
CCOC(=O)c1sc(NC(=O)CSc2nnc(-c3ccco3)n2CC)c(C(=O)OCC)c1C,-7.4%,u,10µM*!,x
CCOc1ccc(NC(=O)CN(C)C(=O)c2cn3ccccc3n2)cc1OCC,-1.7%,-2.8%,14.9%,-1.9%
COc1ccc(CCNC(=O)[C@H](C)N2C(=O)N3CCc4c([nH]c5ccccc45)[C@@]3(C)C2=O)cc1OC,-10.7%,u,1µM*,-5.0%
COCCN(C(=O)CCSc1ccc(F)cc1)c1c(N)n(Cc2ccccc2)c(=O)[nH]c1=O,12.1%,u,0.1%,13.1µM*
CN1C(=O)CC(C(=O)Nc2ccccc2F)SC1=Nc1ccc2c(c1)OCO2 (stereo not given),0.5%,u,1.2%,26.7%
Cc1ccc(Nc2nc3c(c(=O)[nH]c(=O)n3C)n2Cc2ccc(F)cc2)cc1,3.0%,u,-3.6%,-109.4%
CN(C(=S)NC(=O)c1ccc(Br)o1)c1ccccc1,54.3%,12.0%,2.0%,36.3%
O=C(Nc1cccc(S(=O)(=O)N2CCCC2)c1)c1cc(-c2ccccn2)nc2ccccc12,5.1%,11.7µM*,u,u
CC(/C=C/c1ccccc1)=N\NC(N)=S,20.7%,10.4µM*,15.8µM*,u
Cc1ccc(N2C(=O)/C(=C/c3cccnc3)SC2=S)cc1,-4.6%,10.3%,14.9%,-29.2%
C=C1CCN([C@@H](Cc2ccccc2)C(=O)NCCC(C)C)S(=O)(=O)c2ccccc21,-1.6%,x,u,x
COc1cccc(-n2c(C)nc3ccccc3c2=O)c1,2.2%,46.8%,13.0%,x
O=c1c2cn[nH]c2nc(SCc2c(F)cccc2F)n1-c1ccc(Cl)cc1,6.3%,-19.3%,-11.5%,0.0%
CC(=O)c1ccc(O)c(CC=C(C)C)c1,-0.8%,-27.7%,6.3%,-4.8%
COc1ccc(C2C3=C(CC(C)(C)CC3=O)Oc3ncn(Cc4ccccc4)c(=N)c32)cc1 (stereo not given),u,x,u,13.1µM*
CC[C@@]1(C(=O)OC)N[C@H](CN(C)C(=O)Nc2ccc(OC)cc2)[C@@H]2C(=O)N(Cc3ccccc3)C(=O)[C@@H]21,8.3%,x,3.6%,x
Oc1ccccc1/C=N/NC(=S)NC1CC2CCC1C2 (stereo not given),39.8%,3.7µM*,u,1.31µM*
COc1ccccc1N=c1scc(-c2ccc3c(c2)NC(=O)CO3)n1CC1CCCO1 (stereo not given),-2.5%,u,u,x
O=C(COC(=O)c1cc([N+](=O)[O-])ccc1N1CCOCC1)Nc1c(Cl)cccc1Cl,-2.0%,2.0%,u,25.6%
CC1CN(CC(O)c2ccc(Br)cc2)CCO1 (stereo not given),6.3%,x,11.2%,x
COc1ccc(O[C@H]2C=C[C@@H](c3ccccc3)O[C@@H]2COC(=O)CC/C(C)=N/O[C@@H](C)c2cn([C@H](CO)Cc3ccccc3)nn2)cc1,x,u,4.5%[8.37 µM],u
O=C(O)/C=C/c1ccc([N+](=O)[O-])o1,-5.9%,-2.4%,0.6%,u
SMILES,AMA1-RON2 inh,Pf growth 48h,HCV inhibitor,Pf growth 96h
O=[N+]([O-])c1cnc(Nc2ccc(Cl)cn2)c([N+](=O)[O-])c1,-19.8%,104.5%,11.2µM*,31.9%
COc1ccc(N2CCC(CNC(=S)Nc3cccc(C)c3)C2)cc1 (stereo not given),u,13.1µM*,-16.8%,82.5%
O=C(NCc1cnn(-c2ccccc2)c1)C1CCC(=O)N(C2CC2)C1 (stereo not given),-11.0%,11.1%,11.1%,5.22µM*
CC(C)C[C@H]1CNC(=S)N1CC1CCCN1C[C@H](CC(C)C)N1C[C@H](CC(C)C)N(CCc2ccccc2)C1=S (stereo not given in full),9.6%,x,2.7%,x
Clc1ccc(OCCSc2nnnn2C2CCCCC2)cc1,88.8%,19.3%,14.3%,x
COc1ccc(-n2cccc2/C=C2/NC(=O)N(c3cccc(Cl)c3)C2=O)cc1,-3.2%,17.8%,19.3%,71.6%
